# In the supplement of paper PMC4466140:
# Columns and labels:
# Experiment in all cases: SPOT peptide array binding signal intensity (averaged, normalized) (arbitrary units (background-subtracted, floor 0; scale differs between SH3 domains)); higher = stronger binding of the SH3 domain to the peptide
# [1] = target: CaNbp2
# Procedure, shortened: (§1)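 Peptides were synthetic 15-mers on cellulose membranes, with every cysteine replaced by serine. They were incubated overnight at 4°C with GST-SH3 domains from four yeast species at 10 μg/ml in TBS-based blocking buffer. Binding signal, the replicate-averaged normalized and background-subtracted spot intensity, is in arbitrary units that differ between domains.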
# [2] = target: CaRvs167
# Procedure, shortened: as §1
# [3] = target: CaRvs167-3
# Procedure, shortened: as §1
# [4] = target: CaSho1
# Procedure, shortened: as §1
# [5] = target: CaSla1-D1-D2
# Procedure, shortened: as §1
# [6] = target: CaSla1-D3
# Procedure, shortened: as §1
# [7] = target: ScAbp1
# Procedure, shortened: as §1
# [8] = target: ScBbc1
# Procedure, shortened: as §1
# [9] = target: ScBem1-D1
# Procedure, shortened: as §1
# [10] = target: ScBzz1-D1
# Procedure, shortened: as §1
# [11] = target: ScBzz1-D2
# Procedure, shortened: as §1
# [12] = target: ScCyk3
# Procedure, shortened: as §1
# [13] = target: ScFus1
# Procedure, shortened: as §1
# [14] = target: ScHof1
# Procedure, shortened: as §1
# [15] = target: ScHse1
# Procedure, shortened: as §1
# [16] = target: ScLsb1
# Procedure, shortened: as §1
# [17] = target: ScLsb2
# Procedure, shortened: as §1
# [18] = target: ScLsb3
# Procedure, shortened: as §1
# [19] = target: ScLsb4
# Procedure, shortened: as §1
# [20] = target: ScMyo3
# Procedure, shortened: as §1
# [21] = target: ScMyo5
# Procedure, shortened: as §1
# [22] = target: ScNbp2
# Procedure, shortened: as §1
# [23] = target: ScPex13
# Procedure, shortened: as §1
# [24] = target: ScRvs167
# Procedure, shortened: as §1
# [25] = target: ScSho1
# Procedure, shortened: as §1
# [26] = target: ScSla1-D1-D2
# Procedure, shortened: as §1
# [27] = target: ScSla1-D3
# Procedure, shortened: as §1
# [28] = target: SpAbp1-D1
# Procedure, shortened: as §1
# [29] = target: SpBbc1
# Procedure, shortened: as §1
# [30] = target: SpBzz1-D1
# Procedure, shortened: as §1
# [31] = target: SpBzz1-D2
# Procedure, shortened: as §1
# [32] = target: SpCyk3
# Procedure, shortened: as §1
# [33] = target: SpHof1
# Procedure, shortened: as §1
# [34] = target: SpHof1-2
# Procedure, shortened: as §1
# [35] = target: SpHof1-3
# Procedure, shortened: as §1
# [36] = target: SpHse1
# Procedure, shortened: as §1
# [37] = target: SpLsb1
# Procedure, shortened: as §1
# [38] = target: SpLsb4
# Procedure, shortened: as §1
# [39] = target: SpMyo1
# Procedure, shortened: as §1
# [40] = target: SpNbp2
# Procedure, shortened: as §1
# [41] = target: SpPex13
# Procedure, shortened: as §1
# [42] = target: SpRvs167
# Procedure, shortened: as §1
# [43] = target: SpSla1-D1-D2
# Procedure, shortened: as §1
# [44] = target: SpSla1-D3
# Procedure, shortened: as §1
# [45] = target: AgAbp1
# Procedure, shortened: as §1
# [46] = target: AgBbc1
# Procedure, shortened: as §1
# [47] = target: AgBem1-D1
# Procedure, shortened: as §1
# [48] = target: AgBzz1-D1
# Procedure, shortened: as §1
# [49] = target: AgBzz1-D2
# Procedure, shortened: as §1
# [50] = target: AgCyk3
# Procedure, shortened: as §1
# [51] = target: AgFus1
# Procedure, shortened: as §1
# [52] = target: AgHof1
# Procedure, shortened: as §1
# [53] = target: AgHse1
# Procedure, shortened: as §1
# [54] = target: AgLsb1
# Procedure, shortened: as §1
# [55] = target: AgLsb4
# Procedure, shortened: as §1
# [56] = target: AgMyo5
# Procedure, shortened: as §1
# [57] = target: AgNbp2
# Procedure, shortened: as §1
# [58] = target: AgRvs167
# Procedure, shortened: as §1
# [59] = target: AgSho1
# Procedure, shortened: as §1
# [60] = target: AgSla1-D1-D2
# Procedure, shortened: as §1
# [61] = target: AgSla1-D3
# Procedure, shortened: as §1
# [62] = target: CaAbp1-D1
# Procedure, shortened: as §1
# [63] = target: CaAbp1-D2
# Procedure, shortened: as §1
# [64] = target: CaBbc1
# Procedure, shortened: as §1
# [65] = target: CaBem1-D1
# Procedure, shortened: as §1
# [66] = target: CaBzz1-D1
# Procedure, shortened: as §1
# [67] = target: CaBzz1-D2
# Procedure, shortened: as §1
# [68] = target: CaCyk3
# Procedure, shortened: as §1
# [69] = target: CaFus1
# Procedure, shortened: as §1
# [70] = target: CaHof1
# Procedure, shortened: as §1
# [71] = target: CaHse1
# Procedure, shortened: as §1
# [72] = target: CaLsb1
# Procedure, shortened: as §1
# [73] = target: CaLsb4
# Procedure, shortened: as §1
# [74] = target: CaMyo5
# Procedure, shortened: as §1
binder,measurement,setting,value
VRVKKRPLIRPLNSS,SPOT peptide array binding signal intensity,[1],311
same,SPOT peptide array binding signal intensity,[2],8.5
same,SPOT peptide array binding signal intensity,[3],183
same,SPOT peptide array binding signal intensity,[4],370
same,SPOT peptide array binding signal intensity,[5],534
same,SPOT peptide array binding signal intensity,[6],0.25
same,SPOT peptide array binding signal intensity,[7],138
same,SPOT peptide array binding signal intensity,[8],82
same,SPOT peptide array binding signal intensity,[9],70
same,SPOT peptide array binding signal intensity,[10],11.5
same,SPOT peptide array binding signal intensity,[11],11
same,SPOT peptide array binding signal intensity,[12],91.5
same,SPOT peptide array binding signal intensity,[13],156
same,SPOT peptide array binding signal intensity,[14],0.75
same,SPOT peptide array binding signal intensity,[15],1480
same,SPOT peptide array binding signal intensity,[16],57.8
same,SPOT peptide array binding signal intensity,[17],5.5
same,SPOT peptide array binding signal intensity,[18],312
same,SPOT peptide array binding signal intensity,[19],19
same,SPOT peptide array binding signal intensity,[20],3
same,SPOT peptide array binding signal intensity,[21],1.5
same,SPOT peptide array binding signal intensity,[22],312
same,SPOT peptide array binding signal intensity,[23],0.25
same,SPOT peptide array binding signal intensity,[24],15.5
same,SPOT peptide array binding signal intensity,[25],386
same,SPOT peptide array binding signal intensity,[26],330
same,SPOT peptide array binding signal intensity,[27],16
same,SPOT peptide array binding signal intensity,[28],388
same,SPOT peptide array binding signal intensity,[29],9.75
same,SPOT peptide array binding signal intensity,[30],150
same,SPOT peptide array binding signal intensity,[31],≤ 0
same,SPOT peptide array binding signal intensity,[32],≤ 0
same,SPOT peptide array binding signal intensity,[33],188
same,SPOT peptide array binding signal intensity,[34],12.5
same,SPOT peptide array binding signal intensity,[35],373
same,SPOT peptide array binding signal intensity,[36],279
same,SPOT peptide array binding signal intensity,[37],14.5
same,SPOT peptide array binding signal intensity,[38],135
same,SPOT peptide array binding signal intensity,[39],5.5
same,SPOT peptide array binding signal intensity,[40],773
same,SPOT peptide array binding signal intensity,[41],17
same,SPOT peptide array binding signal intensity,[42],3.67
same,SPOT peptide array binding signal intensity,[43],≤ 0
same,SPOT peptide array binding signal intensity,[44],2
EVTPKVPERPSRRKT,SPOT peptide array binding signal intensity,[45],377
same,SPOT peptide array binding signal intensity,[46],2180
same,SPOT peptide array binding signal intensity,[47],13
same,SPOT peptide array binding signal intensity,[48],819
same,SPOT peptide array binding signal intensity,[49],136
same,SPOT peptide array binding signal intensity,[50],1
same,SPOT peptide array binding signal intensity,[51],4.5
same,SPOT peptide array binding signal intensity,[52],21.8
same,SPOT peptide array binding signal intensity,[53],47
same,SPOT peptide array binding signal intensity,[54],39.9
same,SPOT peptide array binding signal intensity,[55],2480
same,SPOT peptide array binding signal intensity,[56],1.25
same,SPOT peptide array binding signal intensity,[57],44.5
same,SPOT peptide array binding signal intensity,[58],11.3
same,SPOT peptide array binding signal intensity,[59],8.25
same,SPOT peptide array binding signal intensity,[60],≤ 0
same,SPOT peptide array binding signal intensity,[61],7.75
same,SPOT peptide array binding signal intensity,[62],324
same,SPOT peptide array binding signal intensity,[63],620
same,SPOT peptide array binding signal intensity,[64],2760
same,SPOT peptide array binding signal intensity,[65],24
same,SPOT peptide array binding signal intensity,[66],1370
same,SPOT peptide array binding signal intensity,[67],406
same,SPOT peptide array binding signal intensity,[68],420
same,SPOT peptide array binding signal intensity,[69],≤ 0
same,SPOT peptide array binding signal intensity,[70],4.88
same,SPOT peptide array binding signal intensity,[71],316
same,SPOT peptide array binding signal intensity,[72],≤ 0
same,SPOT peptide array binding signal intensity,[73],6660
same,SPOT peptide array binding signal intensity,[74],≤ 0
same,SPOT peptide array binding signal intensity,[1],80.8
same,SPOT peptide array binding signal intensity,[2],177
same,SPOT peptide array binding signal intensity,[3],2
same,SPOT peptide array binding signal intensity,[4],≤ 0
same,SPOT peptide array binding signal intensity,[5],786
same,SPOT peptide array binding signal intensity,[6],0.5
same,SPOT peptide array binding signal intensity,[7],141
same,SPOT peptide array binding signal intensity,[8],2080
same,SPOT peptide array binding signal intensity,[9],10
same,SPOT peptide array binding signal intensity,[10],57.5
same,SPOT peptide array binding signal intensity,[11],11.8
same,SPOT peptide array binding signal intensity,[12],1.53e-05
same,SPOT peptide array binding signal intensity,[13],5
same,SPOT peptide array binding signal intensity,[14],11.5
same,SPOT peptide array binding signal intensity,[15],≤ 0
same,SPOT peptide array binding signal intensity,[16],842
same,SPOT peptide array binding signal intensity,[17],508
same,SPOT peptide array binding signal intensity,[18],6280
same,SPOT peptide array binding signal intensity,[19],5280
same,SPOT peptide array binding signal intensity,[20],1.5
same,SPOT peptide array binding signal intensity,[21],≤ 0
same,SPOT peptide array binding signal intensity,[22],270
same,SPOT peptide array binding signal intensity,[23],1490
same,SPOT peptide array binding signal intensity,[24],924
same,SPOT peptide array binding signal intensity,[25],28.5
same,SPOT peptide array binding signal intensity,[26],2340
same,SPOT peptide array binding signal intensity,[27],69.4
same,SPOT peptide array binding signal intensity,[28],130
same,SPOT peptide array binding signal intensity,[29],1260
same,SPOT peptide array binding signal intensity,[30],514
same,SPOT peptide array binding signal intensity,[31],≤ 0
same,SPOT peptide array binding signal intensity,[32],0.75
same,SPOT peptide array binding signal intensity,[33],25.4
same,SPOT peptide array binding signal intensity,[34],74.4
same,SPOT peptide array binding signal intensity,[35],73.8
same,SPOT peptide array binding signal intensity,[36],51.2
same,SPOT peptide array binding signal intensity,[37],1550
same,SPOT peptide array binding signal intensity,[38],6800
same,SPOT peptide array binding signal intensity,[39],4.25
same,SPOT peptide array binding signal intensity,[40],9.5
same,SPOT peptide array binding signal intensity,[41],≤ 0
same,SPOT peptide array binding signal intensity,[42],1310
same,SPOT peptide array binding signal intensity,[43],48.5
same,SPOT peptide array binding signal intensity,[44],2
